TDP1 block – inhibitors of human tyrosyl-DNA phosphodiesterase TDP1; Q9NUW8; recombinant TDP1, AlphaScreen DNA substrate cleavage; Potency, µM (highest dose often 130 µM), without a hit: at the top dose activity change, negative = inhibition, usual class: inhibitors; 350,000 compounds, 0.28% hits; AID 485290; also: potency is read from the fitted curve at half-maximal effect; nearly all actives have a fitted effect of over 40% in size
Target sequence (Q9NUW8 whole entry, looked up): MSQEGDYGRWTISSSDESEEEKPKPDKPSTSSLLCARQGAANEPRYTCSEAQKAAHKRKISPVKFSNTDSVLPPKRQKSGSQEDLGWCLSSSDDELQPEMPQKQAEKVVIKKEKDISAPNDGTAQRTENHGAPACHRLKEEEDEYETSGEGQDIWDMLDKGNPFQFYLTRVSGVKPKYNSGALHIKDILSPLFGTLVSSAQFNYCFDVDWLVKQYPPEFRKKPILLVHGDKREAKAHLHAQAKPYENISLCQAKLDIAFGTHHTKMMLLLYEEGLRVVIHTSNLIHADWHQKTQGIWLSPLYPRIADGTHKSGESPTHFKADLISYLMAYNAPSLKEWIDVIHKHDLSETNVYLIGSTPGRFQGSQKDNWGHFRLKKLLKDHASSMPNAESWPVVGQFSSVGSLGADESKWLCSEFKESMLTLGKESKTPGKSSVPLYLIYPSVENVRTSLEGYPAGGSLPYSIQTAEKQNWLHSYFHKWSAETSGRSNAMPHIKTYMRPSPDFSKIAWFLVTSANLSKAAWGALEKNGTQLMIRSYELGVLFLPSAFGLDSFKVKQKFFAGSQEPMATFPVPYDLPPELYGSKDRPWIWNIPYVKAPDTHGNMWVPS
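Compounds were preincubated with Tdp1 (1 nM final) for 15 min at room temperature before substrate (15 nM final) started a 5 min reaction; beads (10 ug/ml final) were then added for 10 min before AlphaScreen detection.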
CtBP-E1A inh – CtBP/E1A binding inhibition | activity change, % (test concentration not listed) | AID 651724 | 340,000 compounds, 0.49% hits | AlphaScreen GST-E1A/His-CtBP binding, 1536-well; hits give low values; in the data active = activity change below about -65%; inconclusive = mostly about -30% to -63%
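GST-E1A and His-tagged CtBP (125 nM each as 5X stock) were preincubated with pin-transferred compound for 2 h at 37 °C in the dark, then glutathione donor and nickel acceptor beads were added for 1 h before AlphaScreen reading.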
IL-1B inflam inh – inhibitors of inflammasome signaling (IL-1 beta secretion) | THP-1 LPS/ATP IL-1B secretion, AlphaLISA, 16 h; hits give low values | activity change, % at 57.5 µM | 360,000 compounds, 4.7% hits | AID 743279; in the data active = activity change below about -50%; inconclusive = mostly about -30% to -49%
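Secreted IL-1B measured by AlphaLISA bead assay after 16 h compound exposure of THP-1 cells; compounds (final up to 57.5 uM) added 1 h before LPS (250 ng/mL) and ATP (1.25 mM) stimulation; lower signal means less secretion.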
Six1-Eya2 inh – inhibitors of human Six1/Eya2 interaction | 360,000 compounds, 0.56% hits | activity change, % (no concentration beside the values) | Q15475+O00167 | AlphaScreen GST-Six1/His-Eya2 binding, biochemical; hits give low values; in the data active = activity change below about -65%; inconclusive = mostly about -30% to -63%
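Compounds are tested against tagged Six1 and Eya2 proteins bridged by glutathione donor and nickel acceptor beads; after a one-hour incubation at 37 °C without light, AlphaScreen emission is recorded.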
TDP1 cell CPT – DT40-hTDP1 cell growth loss with CPT; Potency, µM (series often up to 46.2 µM), without a hit: top-dose activity change, negative = growth inhibition, most hits filed as inhibitors; chicken DT40 Tdp1-/-;hTDP1 cells + 20 nM CPT, ATP luminescence, 48 h; 420,000 compounds, 12% hits; AID 686979; also: potency is read from the fitted curve at half-maximal effect; nearly all actives have a fitted effect of over 55% in size
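Chicken DT40 Tdp1-/- cells complemented with human TDP1, 400 cells/well, exposed to compounds plus 20 nM camptothecin for at least 48 h at 37 C; viability read as ATP content by CellTiter-Glo luminescence.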
DT40 TDP1 no CPT – qHTS for Inhibitors of human tyrosyl-DNA phosphodiesterase 1 (TDP1): qHTS in cells in absence of CPT | DT40 Tdp1-/- hTDP1 cells, no CPT, ATP luminescence, 48 h | Potency, µM (top dose mostly 46.2 µM), without a hit: at the top dose activity change, negative = growth inhibition, hits mostly inhibitors | AID 686978, 2013 | 420,000 compounds, 15% hits; also: potency is read from the fitted curve at half-maximal effect; nearly all actives have a fitted effect of over 55% in size
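Camptothecin absent (DMSO only). Human TDP1-complemented DT40 knockout cells, 400 cells/well, 37 °C for minimum 48 hr; ATP measured via CellTiter-Glo, 30 min dark incubation, luminescence.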
An asterisk follows results filed as active; i = inactive; u = inconclusive; x = no result shown. This is a sample that favours compounds with a hit; in the whole collection about 18% have one here. Unless noted, calls follow the shape of the dose curve; as a rule, active = well fitted curve in the direction sought with a large enough effect; inconclusive = small, poorly fitted or top-dose-only effect, or another doubt; inactive = no such curve, though single readings can be large; an effect the other way counts as inactive or inconclusive. % is scaled to controls: 0 for no effect and ±100 for the full control effect.

SMILES	TDP1 block	CtBP-E1A inh	IL-1B inflam inh	Six1-Eya2 inh	TDP1 cell CPT	DT40 TDP1 no CPT
FC(F)(F)c1cccc(Sc2nc(-c3ccccc3)nnc2C(F)(F)F)c1	8.4%	14.4	-117.7*	10.2	8.2µM*	11.6µM*
CC(=O)Nc1cccc(-c2cc(NC(C)=O)c3ncc(-c4ccc(C(C)=O)cc4)n3c2)c1	x	-6.4	0.0	-8.6	5.17µM*	7.31µM*
CCN(CC)CCCNC(=S)N(Cc1cccnc1)Cc1cc2cccc(C)c2[nH]c1=O	0.0%	-9.2	u	-1.9	2.3%	-19.6%
CCOC(=O)c1c(NC(=O)c2ccccc2C(=O)O)sc2c1CCC2	x	x	-11.8	-1.5	-2.4%	-18.7%
COc1ccc(N2C(=O)CSC23C(=O)N(Cc2ccccc2F)c2ccccc23)cc1Cl (configuration not stated)	8.5%	x	x	x	x	x
COc1ccc(NC2CCCN(C(=O)C3=NNC(=O)CC3)C2)cc1 (configuration not stated)	x	3.0	22.1	1.3	-13.2%	-8.6%
COc1ccc(NC(=O)C2(C)Cc3c(-c4ccc5c(c4)OCO5)ccnc3O2)cc1 (configuration not stated)	x	-18.0	36.6	-14.8	4.11µM*	2.91µM*
COc1ccc2c(c1)CC(C(=O)NCCN1CCN(c3ccccc3F)CC1)CO2 (configuration not stated)	5.3%	x	x	x	u	u
CCOc1ccc(C(C)=O)cc1N1C(=O)C2C3C=CC(O3)C2C1=O (configuration not stated)	2.5%	0.9	-10.2	1.6	6.51µM*	5.17µM*
O=C(Nc1ccccc1C(=O)N1CCN(c2cccc(Cl)c2)CC1)C1=CSCCO1	5.2%	-8.4	-13.9	-0.8	11.4%	20.6µM*
C=CCNCCCCOc1ccc(Br)cc1C	-10.7%	2.2	-27.2	16.3	u	u
CC(=O)N(C)c1ccc(NC(=O)Nc2ccc(C)c(C)c2)cc1	x	-5.8	u	-17.5	u	18.4µM*
CCOC(=O)C1(N(CC)CC)Sc2cc(C)ccc2NC1=O (configuration not stated)	1.9%	-2.5	35.0	-5.1	16.4µM*	18.4µM*
COc1ccc(N(C)S(=O)(=O)c2cccc(C(=O)OCC(=O)NCc3ccccc3OC)c2)cc1	-1.2%	5.1	9.3	-5.2	-20.1%	u
CC(=O)n1cc([C@H]2C=C(C(=O)N3CCN(Cc4ccc5c(c4)OCO5)CC3)O[C@@H](OCCCCO)C2)c2ccccc21	5.1%	-5.3	-15.5	-13.6	16.4µM*	u
CC1(C(=O)N(CC(=O)NC2CCCC2)Cc2ccccc2)CC(=O)N=C2C=CC=CN21 (configuration not stated)	3.9%	3.7	9.5	7.4	u	-8.3%
O=C1CCCC(=O)C1C1c2ccccc2CCN1C(=O)CCl (configuration not stated)	3.6%	0.0	-4.2	2.6	1.8%	3.0%
Cc1nnc(SCC(=O)Nc2ccc(Oc3ccccc3)cc2)n1N	3.3%	4.4	5.1	0.6	-21.0%	-23.4%
COCC1CCCCN1C(=O)c1ccc2nc(Cc3ccc(OC)c(OC)c3)oc2c1 (configuration not stated)	3.7%	4.9	77.2	-2.9	11.6µM*	u
CC(C)C(=O)Nc1cccc(NC(=S)NC(=O)c2ccc3c(c2)OCO3)c1	0.6%	-0.3	i	3.3	-19.9%	-11.0%
CCOc1ccc(NC(=O)CSc2oc(-c3ccco3)nc2S(=O)(=O)c2ccc(Cl)cc2)cc1	5.9%	x	x	x	20.6µM*	u
